Bioassay records as filed in PubChem.
Sampled rows, rich in hits. Any-hit rate of the full collection: about 4.6%.
Lassa entry inh = inhibitors of Lassa virus binding or cell entry | Lassa virus pseudotype entry inhibition, cell reporter | Potency, µM (series often up to 37.9 µM), for the others: at the top dose activity change, negative = inhibition, hits mostly inhibitors | actives 1.2% (n = 300,000); calls by dose curve; tested in HEK293 cells; note: nearly all actives have a fitted effect of over 50% in size
HCV inhibitor = blocks hepatitis C virus | actives 3.4% (n = 340,000) | Huh7.5.1 HCVcc-Cre infection, luciferase reporter, 44 h | Potency, µM (series often up to 41.8 µM), inactives show at the highest dose activity change, negative = inhibition, hits mostly inhibitors; active = well fitted inhibition curve with a large enough effect; inconclusive = small, poorly fitted or top-dose-only effect, or another doubt; inactive = no such curve, though single readings can be large or run the other way
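After 44 h co-culture of compound, cells and HCVcc-Cre (~0.5 moi), substrate is added for 15 min at room temperature and luciferase measured over 15 sec. Cells were seeded at 1,000/well and pre-cultured 4 h.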
Vaccinia Venus = vaccinia inhibition (Venus reporter). Vaccinia virus Venus reporter expression, fluorescence. AID 720580. Potency, µM (series often up to 36.5 µM), for inactives: at the top dose activity change, negative = inhibition, most hits filed as inhibitors. actives 0.46% (n = 330,000); calls by dose curve; tested in A549 cells; note: nearly all actives have a fitted effect of over 30% in size
VACV mCherry inh = inhibitors of vaccinia virus infection (mCherry reporter signal); AID 720579; Vaccinia virus mCherry reporter infection, fluorescence; actives 0.63% (n = 310,000); Potency, µM (titrated, usually from 36.5 µM), for inactives: at the highest dose activity change, negative = inhibition, most hits filed as inhibitors; calls by dose curve; tested in A549 cells; note: nearly all actives have a fitted effect of over 35% in size
MARV entry inh = blocks Marburg virus binding to or entry into cells; Marburg virus pseudotyped entry inhibition, cell reporter; AID 540276; Potency, µM (doses to about 37.8 µM), for inactives: top-dose activity change, negative = inhibition, actives largely listed as inhibitors; actives 1.8% (n = 300,000); calls by dose curve; tested in HEK293 cells
An asterisk follows results filed as active; i = inactive; ? = inconclusive; nt = no result shown; ! = not active in a repeat; [ ] = dose if it differs, or a comment. % is set by controls: 0 for no effect and ±100 for the full control effect; potency is the fitted concentration of half-maximal effect.

SMILES	Lassa entry inh	HCV inhibitor	Vaccinia Venus	VACV mCherry inh	MARV entry inh
CC(C)N(C(=O)[C@H]1CC(CC(=O)NCc2cccc(C(F)(F)F)c2)C(=O)N2CCc3c([nH]c4ccccc34)[C@]12C)C(C)C (some centres undefined)	nt	10µM*	?	-26.9%	nt
COc1ccc(NC(=O)Cn2nnc(-c3ccccc3NS(=O)(=O)c3ccc(OC)cc3)n2)cc1	?	11.2µM*	-26.0%	-4.1%	?
CCCS(=O)(=O)NCc1c(C)ncc2c1CCN(C(=O)c1cccc(C(F)(F)F)c1)C2	nt	nt	-0.1%	-8.6%	nt
Cc1cc(C)c2c(n1)nn1c(C)c(CCC(=O)Nc3cccc(C)c3C)c(C)nc21	6.0%[46.1 µM]	nt	0.4%	2.7%	19.3%[46.1 µM]
Cc1oc2ncn(CC(C)C)c(=O)c2c1C(=O)N1CCN(c2cccc(C(F)(F)F)c2)CC1	20.0%[46.1 µM]	nt	-2.4%	-11.7%	nt
O=C(NCCCN1CCN(c2ccccc2F)CC1)c1ccc2nc(CCc3ccccc3)oc2c1	-24.4%[46.1 µM]	nt	-15.5%[7.34 µM]	-12.0%[7.34 µM]	nt
Cc1ccc(Cl)cc1N1CCN(CCNC(=O)Nc2ccc(Cl)cc2)CC1	18.3%[46.1 µM]	nt	-18.6%	-17.2%	?
Cc1cccc(-n2nc([N+](=O)[O-])c(=NC3CCN(Cc4ccccc4)CC3)n2O)c1	nt	8.91µM*	nt	nt	nt
O=C(Cc1ccc(Cl)cc1)Nc1ccncc1	-16.6%	10µM*	-19.6%	-6.8%	?
Cc1ccc(C(=O)N(CCN(C)C)CC2CCCN(Cc3ccccc3F)C2)cc1C (centres undefined)	?	11.2µM*	-24.0%	-8.9%	?
CCOC(=O)c1cnc(Nc2nc3ccccc3o2)nc1C	1.3µM*	-9.1%	nt	nt	4.11µM*
Cc1ccc(C)c(CNC(=O)c2ccc3c(c2)nc2n3CCC(C)C2)c1 (centres undefined)	-26.2%[46.1 µM]	nt	-1.7%	-2.7%	nt
CCOC(=O)Nc1ccc(S(=O)(=O)Nc2nc(C)cc(C)n2)cc1	26.8%[14.3 µM]	11.9%	2.6%	-9.8%	?
Nc1nc2ccccc2n1CCOc1ccccc1Cl	-9.8%	?	?	nt	11.2µM*
O=c1[nH]cnc2n[nH]nc12	nt	nt	-18.0%	-28.3%	nt
c1ccc(CCNc2ccc3c(c2)Cc2ccccc2-3)nc1	?	-6.7%	27.2%	?	1µM*
Cc1nn(-c2ccccc2)c2nc(C3CC3)cc(C(=O)Nc3ccc(F)cc3)c12	-9.9%[46.1 µM]	nt	-19.0%	-11.0%	nt
COc1ccc(CN2CCC(C(=O)Nc3ccc(Oc4ccccc4)nc3)CC2)cc1F	?	2.51µM*	-23.8%	-2.5%	?
CS(=O)(=O)Nc1cccc(-c2nccc(NCc3ccccc3)n2)c1	nt	nt	0.0%	i	nt
Cc1cccc(NCC(=O)N/N=C\c2ccc[nH]2)c1	?	8.91µM*	8.4%	?	7.08µM*
Cc1c(C(=O)NCc2cccnc2)oc2ccc(S(=O)(=O)N3CCCCC3)cc12	-5.3%	?	nt	nt	-6.5%
O=C(CN1CCOCCOCCOCC1)Nc1ccccc1	10.6%	-5.8%	-4.1%	i	5.3%
N#C/C(C(=O)NCc1ccco1)=C1\S[C@@H](Cc2ccc(Cl)cc2)C(=O)N1c1ccccc1	nt	nt	nt	nt	15.5%
O=C(CNc1cccc2ccccc12)N/N=C/c1ccc([N+](=O)[O-])o1	?	10µM*	nt	nt	?
CCCSc1ncc(Cl)c(C(=O)Nc2ccc(S(=O)(=O)N3CCCC(C)C3)cc2)n1 (centres undefined)	-27.5%[46.1 µM]	nt	-14.5%	-20.5%	-12.3%[46.1 µM]
SMILES	Lassa entry inh	HCV inhibitor	Vaccinia Venus	VACV mCherry inh	MARV entry inh
O=C(Nc1ccccc1)C1=C[C@@H](c2csc3ccccc23)C[C@@H](OCc2ccc(CO)cc2)O1	nt	0.316µM*	?	-15.2%	nt
COc1cccc(N2CCN(c3ncnc4c3[nH]c3ccccc34)CC2C)c1 (centres undefined)	nt	10µM*	nt	nt	nt
COc1cccc(-n2c(/C=C\c3ccc(Cl)cc3)nc3ccccc3c2=O)c1	-15.6%[46.1 µM]	nt	-7.1%	-4.2%	nt
CCc1cccc(NC(=O)Nc2ccc(Oc3ccc4nc(NC(=O)OC)[nH]c4c3)cc2)c1	12.5µM*	nt	nt	nt	nt
COC(=O)N/N=C\c1cc(Br)ccc1OCc1ccccc1	?	10µM*	-11.3%	-20.1%	-6.9%
Fc1ccc(Oc2nc(-c3ccccn3)nc3ccccc23)cc1	-15.1%	-73.4%	?	?	?
CCOC(=O)C1(CCOc2ccccc2)CCN(Cc2ccc(OC)c(COC)c2)CC1	?	11.2µM*	-26.3%	-5.9%	?
CN(C)CCNC(=O)c1cc2c(s1)-c1ccc(Cl)cc1SC2	nt	11.2µM*	3.55µM*	?	nt
CCN(CC(=O)Nc1c(C(=O)OC)[nH]c2ccc(Cl)cc12)c1ccc2c(c1)OCO2	12.6µM*	11.2µM*	?	nt	?
C=CCOc1nc(-c2ccncc2)nc2ccccc12	-3.6%	5.01µM*	1.4%	-12.1%	?
Cc1ccnc(NC(=O)c2ccccc2NC(=O)c2ccc(Cl)cc2Cl)c1	nt	10µM*	nt	nt	nt
CN(C)CC[C@@H](c1ccc(Br)cc1)c1ccccn1	?	?	-4.0%	i	8.91µM*!
Cc1ccc(NC(=O)Cn2cc(C(=O)C3CC3)c3ccccc32)c(C)c1	-1.7%	14.6%	-8.7%	-5.8%	-17.1%[46.1 µM]
COc1ccc(NC(=O)CCCn2c(=O)c3cccn3c3ccccc32)c(OC)c1	?	nt	-8.6%	-4.0%	nt
Cc1ccc(Cc2nc3ccccc3nc2SCC(=O)N2CCc3ccccc32)cc1	-21.9%[46.1 µM]	nt	-11.8%	-5.2%	nt
Cc1cccc(C)c1OCc1cc(C(=O)N2CCN(C3CCCC3)CC2)no1	-24.7%	nt	-25.5%	-13.0%	-9.2%
CC(=O)O[C@H]1C(=O)[C@]2(C)[C@H]([C@H](OC(=O)c3ccccc3)[C@]3(O)C[C@H](OC(=O)[C@H](O)[C@@H](NC(=O)c4ccccc4)c4ccccc4)C(C)=C1C3(C)C)[C@]1(OC(C)=O)CO[C@@H]1C[C@@H]2O	nt	6.31µM*	-25.9%	-17.7%	nt
CCOc1cc(/C=C2\COc3ccccc3C2=O)ccc1OCC(=O)N(C)C	?	?	-26.9%	-4.4%	?
O=C(C[C@H]1C/C=C\C[C@H](NC(=O)OCC2c3ccccc3-c3ccccc32)C(=O)O[C@H](c2ccccc2)CNC1=O)N[C@H](CO)Cc1ccccc1	nt	-5.2%	12.6µM*	10µM*	nt
CN(Cc1ccccc1)C(=O)c1cccc(NC(=O)Cc2ccc(NC(=O)C3CCCN(C(=O)C4CCCCC4)C3)cc2)c1 (centres undefined)	nt	7.94µM*	-23.1%	-0.2%	nt
COc1ccc(NC(=O)c2ccc3c(c2)NC(=O)CS3)cc1S(=O)(=O)Nc1ccc(Br)cc1	nt	?	?	-23.3%	nt
NC(=O)COC(=O)c1cc(=O)[nH]c2ccccc12	nt	10µM*	1.2%	-7.4%	nt
CCOC(=O)Nc1ccc(NS(=O)(=O)c2ccc(C)cc2)cc1	11.6µM*	?	-23.5%	-6.8%	-20.4%
CCn1c(SCC(=O)OCc2ccccc2)nnc1-c1ccco1	4.8%	31.2%	nt	nt	0.7%
OC(COc1ccc(F)cc1)CN1CCN(CC(O)COc2ccc(F)cc2)CC1 (centres undefined)	-11.5%[46.1 µM]	31.6µM*	-11.3%	-6.5%	?
Cc1ncc2c(c1CNC(=O)c1ccc3c(c1)OCO3)CCN(C(=O)c1ccc3ccccc3c1)C2	nt	nt	-27.4%	-7.1%	nt
Cc1ccc(-n2nc(-c3ccccc3)cc2Nc2ccccc2N)cc1	24.4%	5.0%	-13.0%	-21.6%	?
O=C(NCCc1nnc2n1CCN(Cc1c(F)cccc1F)CC2)c1ccco1	nt	nt	-0.7%	-1.9%	nt
NC(=S)N/N=C1/CCSc2ccc3ccccc3c21	-11.9%	?	?	14.1µM*	?
